Consider four molecules from PubChem BioAssay.

Experiment [1] has as its system Plasmodium falciparum Sir2 (PF13_0152, Sir2A). Nature of the experiment: pfSir2 binders on small-molecule microarrays, primary screen, biochemical, small-molecule microarray, 635 nm fluorescence (AID 1098).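 Further: score merges spot fluorescence intensity with its signal-to-noise ratio.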 The settings on record: small-molecule microarray binding, fluorescence 635 nm; higher = more signal.
A short description of experiment [2]: small-molecule microarray binders of probe aDKK1, primary screen, biochemical, biotinylated probe, 635/667 nm fluorescence (AID 1099).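 Further: score merges 667nm spot fluorescence with signal to noise across triplicate slides.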 Particulars: higher = more signal.
Experiment [3] is described as follows: small-molecule microarray binders of probe aCHRDL2, primary screen, biochemical, biotinylated probe, 635/667 nm fluorescence (AID 1100). Particulars: higher = more signal.
Experiment [4] is described as follows: splicing luciferase reporter signal modulators, primary screen, spliceosome inhibition project, cell-based, HEK293, splice +/- reporter (AID 1101).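 Further: HEK293 cells carrying a splicing-competent luciferase reporter gene; test concentration not given here.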 Particulars: luminescence, 24 h, higher = more signal, called active from +8 up or from −8 down. (A reporter such as luciferase makes a cellular process visible.)
Experiment [5] concerns the target Fibroblast growth factor 10 (Homo sapiens) (UniProt O15520). Nature of the experiment: FGF10 binders on small-molecule microarrays, primary screen, biochemical, small-molecule microarray, 635 nm fluorescence (AID 1102). The settings on record: FGF10 binding, fluorescence 635 nm, higher = more signal.
For experiment [6], the system named is glycogen synthase kinase-3 (GSK3A per assay name; protocol says GSK3B). Nature of the experiment: GSK3 binders on small-molecule microarrays, primary screen, biochemical, small-molecule microarray, 635 nm fluorescence, GSK3A (AID 1103). Further: the record names both GSK3A and GSK3B. Particulars: small-molecule microarray binding, fluorescence 635 nm; higher = more signal.
For experiment [7], the target named is Epidermal growth factor receptor (Homo sapiens) (UniProt P00533). Nature of the experiment: EGFR binders on small-molecule microarrays, primary screen, biochemical, small-molecule microarray, 635 nm fluorescence (AID 1104).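 Further: score merges 667 nm emission intensity with spot signal to noise over triplicate slides.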 The settings on record: EGFR binding, higher = more signal.
The target of experiment [8] is Follistatin-related protein 3 (Homo sapiens) (UniProt O95633). Nature of the experiment: FSTL3 binders on small-molecule microarrays, primary screen, biochemical, small-molecule microarray, 635 nm fluorescence (AID 1105).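 Further: score merges emission near 667 nm and signal to noise per printed spot across three slides.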 Particulars: FSTL3 binding, higher = more signal.
Experiment [9] has as its target Dickkopf-related protein 1 (Homo sapiens) (UniProt O94907). Nature of the experiment: DKK1 binders on small-molecule microarrays, primary screen, biochemical, small-molecule microarray, 635 nm fluorescence scan (AID 1106).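 Further: score merges emission near 667 nm with signal to noise over three replicate slides.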 The settings on record: DKK1 binding, higher = more signal.
Experiment [10] concerns Inhibin beta A chain (activin A). Nature of the experiment: INHBA (activin A) binders on microarrays, primary screen, biochemical, small-molecule microarray, 635 nm fluorescence scan (AID 1107).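 Further: mouse activin A protein probed at 4.33 µg/mL on printed slides; score merges bound-protein fluorescence near 667 nm with spot signal-to-noise.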 Particulars: small-molecule microarray binding, higher = more signal.
For experiment [11], the system named is Human papillomavirus type 1a protein E7 (residues 44-93). Nature of the experiment: HPV1a E7 fragment binders on microarrays, primary screen, biochemical, small-molecule microarray, residues 44-93, 635 nm fluorescence (AID 1108).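 Further: E7 fragment applied at 1 µg/mL in TBST for 1 h at 4 C; score combines spot fluorescence with its signal to noise ratio.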 The settings on record: small-molecule microarray binding, fluorescence 635 nm; higher = more signal.
Experiment [12] is described as follows: modulators of HCV replicon luciferase signal, primary screen, HCV replication inhibitor project, Huh7 cells, luciferase reporter (AID 1109).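 Further: huh7 hepatoma cells harbouring a luciferase neomycin HCV replicon reporter; luciferase luminescence as measure of HCV replicon replication; test concentration not given here.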 The settings on record: 48 h, higher = more signal.
Experiment [13] concerns the target Left-right determination factor 2 (Homo sapiens) (UniProt O00292). Nature of the experiment: LEFTY2 binders on small-molecule microarrays, primary screen, biochemical, small-molecule microarray, 635 nm fluorescence scan (AID 1110). Particulars: LEFTY2 binding, higher = more signal.
Experiment [14] deals with Calmodulin-1 (Homo sapiens) (UniProt P0DP23). Nature of the experiment: CALM1 binders on microarrays, EGTA buffer, profiling panel, biochemical, small-molecule microarray, Cy5-labelled CALM1 (AID 1111).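 Further: labelled calmodulin applied in Tris saline Tween buffer holding calcium plus EGTA and DTT.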 Particulars: Cy5-CALM1 binding fluorescence, higher = more signal.
Experiment [15] shares this target. Nature of the experiment: calcium-bound CALM1 binders on microarrays, profiling panel, artefact control for SMM control-protein annotation, biochemical, small-molecule microarray, Cy5-labelled CALM1, plus calcium (AID 1112).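 Further: score merges spot fluorescence with signal to noise from triplicate slides.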 The settings on record: Cy5-CALM1 binding fluorescence, higher = more signal.
Experiment [16] can be described thus: small-molecule microarray binders of probe aWnt5a, primary screen, biochemical, biotinylated probe, 635/667 nm fluorescence (AID 1113).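 Further: score merges 667 nm fluorescence intensity with signal-to-noise per printed feature.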 Particulars: higher = more signal.
A short description of experiment [17]: small-molecule microarray binders of probe aShh, primary screen, biochemical, biotinylated probe, 635/667 nm fluorescence (AID 1114).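 Further: probe is biotin-labelled aShh protein from a stem cell growth factor screen; measures binding of labelled protein to compounds printed on the slide; score merges feature fluorescence at 667 nm with signal-to-noise.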 Particulars: higher = more signal.
Experiment [18] can be described thus: small-molecule microarray binders of probe aNog, primary screen, biochemical, biotinylated probe, 635/667 nm fluorescence (AID 1115).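 Further: probe is biotinylated aNog protein used at 0.15 µg/mL for 1 h at 4 C; z-score combines 667 nm fluorescence of each spot with its signal to noise.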 The settings on record: higher = more signal.
The target in experiment [19] is Torsin-1A-interacting protein 1 (Homo sapiens) (UniProt Q5JTV8). Nature of the experiment: LAP1 binders from COS7 cell lysate, primary screen, small-molecule microarray, 635/667 nm fluorescence (AID 1116). The settings on record: COS7-hLAP1 lysate binding, 635 nm fluorescence, higher = more signal.
For experiment [20], the target named is Alpha-bungarotoxin (Bungarus multicinctus) (UniProt P60615). Nature of the experiment: alpha-bungarotoxin binders on microarray, profiling panel, artefact control for SMM control protein annotation, biochemical, small-molecule microarray, Alexa647 label, 635/667 nm fluorescence (AID 1117). Particulars: alpha-BTX-A647 binding fluorescence, higher = more signal.

Each structure is given as a SMILES string. Values joined by “and” are separate entries in the source; they are usually repeats but may differ in a detail not shown here. Identical values can stand only once. Active and inactive are the calls of the source.

Sequence of Dickkopf-related protein 1 (Homo sapiens) (O94907 whole entry, looked up): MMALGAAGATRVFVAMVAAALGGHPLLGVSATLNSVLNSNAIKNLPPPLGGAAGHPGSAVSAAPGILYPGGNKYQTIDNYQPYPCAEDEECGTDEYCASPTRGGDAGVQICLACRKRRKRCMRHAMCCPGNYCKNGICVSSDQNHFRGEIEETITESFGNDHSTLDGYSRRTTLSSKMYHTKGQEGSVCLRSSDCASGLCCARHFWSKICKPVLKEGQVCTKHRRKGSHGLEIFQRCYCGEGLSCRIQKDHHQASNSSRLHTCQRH
Sequence of Epidermal growth factor receptor (Homo sapiens) (P00533 whole entry, looked up): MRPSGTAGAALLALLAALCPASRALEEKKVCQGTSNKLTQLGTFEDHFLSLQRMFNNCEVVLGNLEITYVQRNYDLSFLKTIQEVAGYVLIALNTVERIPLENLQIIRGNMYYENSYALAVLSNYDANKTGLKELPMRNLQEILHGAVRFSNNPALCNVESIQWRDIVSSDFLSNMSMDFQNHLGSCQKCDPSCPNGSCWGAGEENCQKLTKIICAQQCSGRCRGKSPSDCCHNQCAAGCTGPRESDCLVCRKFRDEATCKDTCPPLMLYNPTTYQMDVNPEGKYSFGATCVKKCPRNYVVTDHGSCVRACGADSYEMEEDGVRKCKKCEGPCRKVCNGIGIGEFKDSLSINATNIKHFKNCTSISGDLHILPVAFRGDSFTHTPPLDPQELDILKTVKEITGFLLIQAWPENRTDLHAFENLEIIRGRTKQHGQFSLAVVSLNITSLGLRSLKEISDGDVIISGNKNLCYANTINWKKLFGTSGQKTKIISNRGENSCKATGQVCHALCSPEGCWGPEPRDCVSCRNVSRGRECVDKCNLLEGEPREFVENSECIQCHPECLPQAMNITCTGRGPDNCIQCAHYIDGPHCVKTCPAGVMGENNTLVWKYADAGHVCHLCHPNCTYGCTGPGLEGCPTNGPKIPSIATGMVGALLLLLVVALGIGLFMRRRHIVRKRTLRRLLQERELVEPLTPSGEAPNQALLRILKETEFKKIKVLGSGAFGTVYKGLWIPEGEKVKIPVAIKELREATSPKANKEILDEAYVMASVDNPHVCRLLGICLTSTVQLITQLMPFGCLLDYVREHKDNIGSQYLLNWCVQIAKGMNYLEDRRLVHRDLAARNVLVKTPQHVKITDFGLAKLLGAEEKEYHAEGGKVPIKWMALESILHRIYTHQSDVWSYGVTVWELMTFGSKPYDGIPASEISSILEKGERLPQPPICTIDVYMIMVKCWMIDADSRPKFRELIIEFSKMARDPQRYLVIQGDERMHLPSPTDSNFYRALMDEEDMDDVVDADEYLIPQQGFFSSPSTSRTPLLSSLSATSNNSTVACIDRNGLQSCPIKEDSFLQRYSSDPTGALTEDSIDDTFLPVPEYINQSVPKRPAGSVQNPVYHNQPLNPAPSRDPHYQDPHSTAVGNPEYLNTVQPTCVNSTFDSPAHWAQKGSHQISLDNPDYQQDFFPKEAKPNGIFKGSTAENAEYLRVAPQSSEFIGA
Sequence of Torsin-1A-interacting protein 1 (Homo sapiens) (Q5JTV8 whole entry, looked up): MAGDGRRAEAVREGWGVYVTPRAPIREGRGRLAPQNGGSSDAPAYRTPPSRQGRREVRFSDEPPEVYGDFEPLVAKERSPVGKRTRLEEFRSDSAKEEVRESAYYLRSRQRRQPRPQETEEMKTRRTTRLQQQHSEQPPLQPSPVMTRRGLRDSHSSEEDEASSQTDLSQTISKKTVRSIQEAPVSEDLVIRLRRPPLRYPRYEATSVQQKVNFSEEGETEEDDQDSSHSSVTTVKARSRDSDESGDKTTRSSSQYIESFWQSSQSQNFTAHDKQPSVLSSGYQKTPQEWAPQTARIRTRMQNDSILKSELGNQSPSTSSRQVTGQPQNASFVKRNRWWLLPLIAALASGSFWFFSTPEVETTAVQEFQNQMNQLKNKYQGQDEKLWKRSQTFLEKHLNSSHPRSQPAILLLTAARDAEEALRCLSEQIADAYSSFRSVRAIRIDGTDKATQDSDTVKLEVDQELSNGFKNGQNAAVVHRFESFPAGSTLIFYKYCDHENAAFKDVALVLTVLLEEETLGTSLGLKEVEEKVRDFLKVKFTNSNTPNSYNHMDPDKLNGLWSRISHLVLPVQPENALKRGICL
Sequence of Left-right determination factor 2 (Homo sapiens) (O00292 whole entry, looked up): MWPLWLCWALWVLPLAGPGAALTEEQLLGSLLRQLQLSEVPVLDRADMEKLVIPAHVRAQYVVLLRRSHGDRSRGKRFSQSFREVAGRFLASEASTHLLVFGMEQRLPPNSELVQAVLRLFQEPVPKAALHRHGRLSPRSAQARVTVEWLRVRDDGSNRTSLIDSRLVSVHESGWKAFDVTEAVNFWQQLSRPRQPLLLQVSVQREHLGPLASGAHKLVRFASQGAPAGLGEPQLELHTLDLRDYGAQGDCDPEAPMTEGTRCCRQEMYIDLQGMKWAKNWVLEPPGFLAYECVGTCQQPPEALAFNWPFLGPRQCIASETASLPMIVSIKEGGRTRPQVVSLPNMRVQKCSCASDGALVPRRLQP
Sequence of Fibroblast growth factor 10 (Homo sapiens) (O15520 whole entry, looked up): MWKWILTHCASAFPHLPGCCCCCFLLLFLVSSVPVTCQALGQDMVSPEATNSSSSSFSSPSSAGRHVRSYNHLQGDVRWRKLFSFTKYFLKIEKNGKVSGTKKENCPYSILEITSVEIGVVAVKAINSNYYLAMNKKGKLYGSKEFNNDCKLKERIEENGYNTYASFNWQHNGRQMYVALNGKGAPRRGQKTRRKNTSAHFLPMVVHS
Sequence of Follistatin-related protein 3 (Homo sapiens) (O95633 whole entry, looked up): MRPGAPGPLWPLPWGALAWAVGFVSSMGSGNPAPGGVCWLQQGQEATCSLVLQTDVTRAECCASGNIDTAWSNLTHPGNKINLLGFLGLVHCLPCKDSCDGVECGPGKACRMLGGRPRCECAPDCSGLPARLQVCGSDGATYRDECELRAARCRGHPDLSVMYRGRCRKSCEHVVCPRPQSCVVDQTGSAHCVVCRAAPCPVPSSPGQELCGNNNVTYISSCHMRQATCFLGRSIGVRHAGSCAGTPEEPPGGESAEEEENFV
Sequence of Alpha-bungarotoxin (Bungarus multicinctus) (P60615 whole entry, looked up): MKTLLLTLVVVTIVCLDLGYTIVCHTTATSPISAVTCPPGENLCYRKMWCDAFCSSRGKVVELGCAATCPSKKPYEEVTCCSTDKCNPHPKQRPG

On to `CC(CO)N1C(=O)[C@@H]2C3C(=O)OCCC=C[C@H]3OC23C=CCN(C(C)(C)C)C(=O)[C@@H]13` (stereo not given in full), for which the composite z-score was -0.117 and -0.15 in experiment [1]; -0.216 and 0.073 in experiment [2]; 0.254 and 0.178 in [3]; -0.941 and 0.229 in [5]; -0.875 and 0.449 in experiment [6]; -0.839 and -0.726 in experiment [7]. Moreover, the composite z-score was -0.464 and 0.008 in experiment [8]; -0.476 and -0.008 in experiment [9]; 0.298 and 1.11 in experiment [10]; -0.925 and -1 in experiment [11]; -1.51 and -0.114 in [13]; -0.286 and -0.991 in experiment [14]. In addition, the composite z-score in experiment [15] is 1.02 and -1.03; in [16], -0.222 and -0.0584; in experiment [17], -0.168 and -0.0553; in experiment [18], -0.219 and -0.46; in experiment [19], 0.232 and 1.48; in [20], -2.94 and -0.198. Moreover, the z-score in [4] is 0.612 (inactive) and -0.541 (inactive); in experiment [12], -0.319 and -0.502.
For the molecule `C=CCN(Cc1ccccc1)C(=O)C1N(CCOCCO)C(=O)C2C(C(=O)O)C3C=CC21O3` (stereo not given), the composite z-score was 0.824 and 1.03 in experiment [1]; 0.0606 and -0.027 in experiment [2]; 1 and 1.1 in experiment [3]; -1.09 and -0.997 in experiment [5]; -0.419 and -0.793 in experiment [6]; -2.36 and -1.85 in experiment [7]. Besides, the composite z-score is -2.65 and -2.12 in experiment [8]; -2.78 and -2.98 in experiment [9]; -2.4 and -2.13 in [10]; -0.445 and -0.308 in experiment [11]; -3 and -3.39 in experiment [13]; -0.711 and -0.795 in experiment [14]. In addition, the composite z-score in experiment [15] is 0.473 and -0.0792; in [16], -0.228 and -0.208; in experiment [17] it was -0.138 and -0.276; in [18] it was 0.238 and -0.341; in experiment [19], 3.99 and -0.887; in experiment [20] it was -2.86 and -1.73. For the same molecule, the z-score was -1.11 (inactive) and -0.281 (inactive) in experiment [4]; 0.0184 and -0.0316 in experiment [12].
Regarding `COc1ccc(COC(=O)NN=C2C[C@@H](O)[C@@H](O)[C@@H]3[C@@H]4C(=O)N(C(C)(C)C)C(=O)[C@@H]4CC[C@H]23)cc1`, the composite z-score in experiment [1] was 0.871; in experiment [2] it was -0.325; in experiment [3], -0.25; in experiment [5], 0.589; in experiment [6], 0.241; in experiment [7], -0.0313. Besides, the composite z-score is 0.121 in experiment [8]; -0.116 in [9]; -0.786 in experiment [10]; 1.01 in experiment [11]; 0.0311 in experiment [13]; -0.0989 in experiment [14]. Further, the composite z-score in experiment [15] is -0.143; in experiment [16], -0.1; in experiment [17] it was 0.0469; in experiment [18] it was -0.242; in experiment [19], 0.677; in [20], 0.7. The z-score was -0.544 (inactive) in [4] and -0.167 in experiment [12].
Consider `CCOC(=O)C[C@H]1[C@H](OC(=O)c2ccccc2-c2ccccc2)[C@@H](NC(=O)Cc2ccc(OC)cc2)c2cc(OCCCO)ccc2N1C(=O)Cc1ccc(OC)cc1`, for which the composite z-score was 0.463 and -0.568 in experiment [1]; 0.659 and -0.038 in experiment [2]; 0.675 and 0.58 in experiment [3]; 0.57 and -0.0746 in [5]; 0.348 and -0.607 in experiment [6]; -0.111 and -0.847 in experiment [7]. In addition, the composite z-score in experiment [8] was 0.223 and -0.624; in experiment [9], -0.215 and -0.331; in experiment [10], 0.29 and 0.764; in experiment [11] it was 0.361 and -0.687; in [13], 0.422 and -0.519; in [14] it was 1.11 and -0.163. Also, the composite z-score in [15] is 0.971 and -0.309; in experiment [16], -0.0346 and -0.0107; in experiment [17], 0.412 and -0.0977; in experiment [18], 0.811 and 0.467; in [19], 0.477 and 0.415; in experiment [20] it was 0.873 and 0.224. For the same molecule, the z-score in experiment [4] is -1.05 (inactive) and -0.311 (inactive); in [12], -0.912 and -0.962.
